Results filed as inconclusive are left out. Activity calls are given as the source filed them. Unless noted, calls come from the whole dose curve; as a rule, active = well fitted curve in the direction sought with a large enough effect; inconclusive = small, poorly fitted or top-dose-only effect, or another doubt; inactive = no such curve, though single readings can be large; an effect the other way counts as inactive or inconclusive.

Here are results for 3 molecules from PubChem BioAssay (NCATS).

The target of experiment [1] is Lysosomal acid glucosylceramidase (Homo sapiens) (UniProt P04062). Kind of experiment: Glucocerebrosidase-p2 (AID 348; in the data active = potency below about 10 µM; note: potency is the fitted concentration of half-maximal effect). The note with it: purified GBA, blue fluorogenic substrate, 40 min. The gist of the method:
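Compounds titrated from 0.6 nM upwards against 0.2 nM enzyme in pH 5.9 citric acid/KH2PO4, taurocholate, tween-20; blue fluorogenic substrate 80 uM, 40 min room temperature, stopped and read Ex 365/Em 440 for AC50.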

The nature of experiment [2]: AP1 Signaling Pathway (AID 357; active = well fitted curve in either direction with a large enough effect, not every such curve was filed as active;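 note: ME-180 reporter cells stimulated with EGF at its EC50 level; % is set by controls: 0 for no effect and ±100 for the full control effect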). The note with it: ME-180 AP-1-bla reporter, EGF-induced, beta-lactamase ratio, 5 h; at 7.69 µM (top of the series) unless noted. The gist of the method:
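Titration-series screen for positive or negative modulators of EC50 EGF-induced signaling in ME-180 cells carrying an AP-1-driven beta-lactamase reporter. After 5 hours at 37 degrees Celsius, CCF4 460nm/530nm emission ratio gave %Activity; AC50 values derived.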

In experiment [3] the target is Cytochrome P450 1A2 (Homo sapiens) (UniProt P05177). Kind of experiment: p450-cyp1a2 (AID 410; calls by dose curve; note: potency is the fitted concentration of half-maximal effect). The following applies: recombinant CYP1A2, luciferin-ME demethylation, luminescence; series mostly up to 57 µM. The gist of the method:
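Inhibition was calculated relative to 57 uM furafylline (full inhibition). The reaction used human CYP1A2 at 20nM with Luciferin-ME at its Km, 100uM, driven by an NADPH-regenerating system for 60 min at room temperature.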

Experiment [4] is described as follows: NFAT Signaling Pathway (AID 444; active = well fitted curve in either direction with a large enough effect, not every such curve was filed as active;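 note: carbachol stimulus at about its EC50 of 1 µM final; % is set by controls: 0 for no effect and ±100 for the full control effect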). The note with it: Jurkat NFAT-bla M1, carbachol, beta-lactamase ratio, 5 h; at 7.69 µM (top of the series) unless noted. The procedure, abridged:
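Read-out: CCF4 FRET ratio (460 nm/530 nm) after 1 h RT dye loading, used for %activity and AC50 from titration series. Cells: Jurkat NFAT-β-lactamase/M1 line, treated with compound plus 1 uM carbachol for 5 h, 37 °C.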

A short description of experiment [5]: Stat Signaling Pathway (AID 446; active = well fitted curve in either direction with a large enough effect, not every such curve was filed as active;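 note: ME-180 cervical cancer cells given 40 pM IL-6 alongside compound; SIE-controlled beta-lactamase reporter measured as 460/530 nm FRET emission ratio; % is set by controls: 0 for no effect and ±100 for the full control effect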). The note with it: ME-180 (cervical carcinoma) SIE beta-lactamase reporter, IL-6 stimulated, 5 h; at 7.69 µM (top of the series) unless noted. The gist of the method:
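ME-180 SIE-bla cells; overnight plating; cpd + IL-6 40 pM, 5 h, 37 C; LiveBLAzer 2.5 h RT; 460/530 nm emission ratio. Normalized to 300 pM IL-6 and 125 nM JAK inhibitor controls.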

Experiment [6] concerns the target Glucocorticoid receptor (Homo sapiens) (UniProt P04150). The experiment can be described thus: GR-GFP Redistribution (AID 450;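 active = compounds whose dose series gives a full or clear partial fitted curve of increased nuclear translocation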; note: potency is the fitted concentration of half-maximal effect). The note with it: U2OS GR-GFP nuclear translocation, laser cytometry, 2 h.
For experiment [7] the target is unchanged. Kind of experiment: GR-EFC Redistribution (AID 451; calls by dose curve; note: potency is the fitted concentration of half-maximal effect). The following applies: CHO-K1 GR-EFC translocation, beta-gal luminescence, 2 h. The gist of the method:
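Translocation of GR-ED fusion to nuclear EA restores b-gal, read by luminescence after 1 h room-temperature detection. Engineered CHO-K1 biosensor cells, 1,000/well, exposed 2 h at 37 C to titrations up to 46 uM final.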

Experiment [8] concerns the target Mitogen-activated protein kinase 10 (Mus musculus) (UniProt Q61831). Kind of experiment: JNK3 AlphaScreen Assay (AID 530; active = well fitted curve in either direction with a large enough effect, not every such curve was filed as active;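 note: kinase came from lysate of stimulated human HepG2 cells; signal reports phosphorylation of biotinylated GST-cJun 1-79 at Ser73 with 10 µM ATP; % is set by controls: 0 for no effect and ±100 for the full control effect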). The note with it: JNK3 lysate, c-Jun phosphorylation; series mostly up to 57.1 µM. The procedure, abridged: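 Room-temperature AlphaScreen kinase assay; pre-activated HepG2 lysate as JNK3 source, biotin-GST-cJun(1-79) substrate, 10 uM ATP, compound 15 min preincubation.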
(Bead proximity is the source of the signal in Alpha formats.)

Experiment [9] concerns the target 3',5'-cyclic-AMP phosphodiesterase 4B (Homo sapiens) (UniProt Q07343). The experiment can be described thus: qHTS Assay for Inhibitors of PDE-IV (AID 607; active = well fitted activation curve with a large enough effect in the main read-out, with a control signal flat, not every such curve was filed as active; note: % of control where 0% means no effect). The following applies: HEK293 ACTOne CNG channel cells, membrane potential fluorescence; series mostly up to 22.9 µM. The procedure, abridged: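 ACTOne HEK293 cells carry a modified cAMP-gated CNG channel and express endogenous PDE4; plated 1000 cells/well, compounds up to 22.9 uM final. Membrane-potential dye fluorescence (ex 535/em 590) was read; parental cells received 10 uM forskolin + 100 uM RO 20-1724.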

In experiment [10] the target is Cytochrome P450 3A4 (Homo sapiens) (UniProt P08684). The experiment can be described thus: qHTS Assay for Inhibitors and Substrates of Cytochrome P450 3A4 (AID 884). Note: % is set by controls: 0 for no effect and ±100 for the full control effect; nearly all actives have a fitted effect of over 50% in size. The note with it: recombinant CYP3A4, Luciferin-PPXE luminescence; series mostly up to 57.1 µM. The gist of the method: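 20 nM human CYP3A4 with 25 uM Luciferin-PPXE (at KM) in 200 mM KPO4, preincubated 10 min with compound; NADPH regeneration started a 60 min RT reaction. Luciferin detected by luminescence, normalized to 57 uM ketoconazole as full inhibition.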
(In general: In qHTS, concentration-response curves come from the screen itself.)

Experiment [11] has the same target. Kind of experiment: qHTS Assay for Activators of Cytochrome P450 3A4 (AID 885). Note: nearly all actives have a fitted effect of over 65% in size. Note: potency is the fitted concentration of half-maximal effect. The following applies: recombinant CYP3A4, Luciferin-PPXE luminescence, 60 min; series mostly up to 57.1 µM. The gist of the method: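 20nM CYP3A4 + 25uM Luciferin-PPXE (=KM), 200mM KPO4; cpd 10 min RT; NADPH regen, 60 min RT; stop w/ detection buffer, 20 min; luminescence. Normalized to 57 uM ketoconazole.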

The nature of experiment [12]: qHTS Assay for Lipid Storage Modulators (AID 1519; calls by dose curve). The following applies: Drosophila S3 cells, BODIPY lipid droplet/cell ratio, laser cytometry, cells loaded with oleic acid; for activity change, negative = inhibition: at 57.5 µM (top of the series). The procedure, abridged:
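Cells seeded at 5,000 per well were treated with compounds over a concentration series and loaded with oleic acid (400 uM, as added). Lipid droplet fluorescence (488 nm excitation, 500-530 nm channel) was read by laser-scanning cytometry and normalized to 20 uM Triacsin C.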

Experiment [13] has as its target Dual specificity protein kinase CLK4 (Homo sapiens) (UniProt Q9HAZ1). Kind of experiment: qHTS Assay for Inhibitors of CDC-like Kinase 4 (Kinase-Glo Assay) (AID 1770). Note: nearly all actives have a fitted effect of over 65% in size. Note: potency is the fitted concentration of half-maximal effect. The note with it: recombinant Clk4, Kinase-Glo ATP depletion luminescence; series mostly up to 66.7 µM. The procedure, abridged: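 25 nM Clk4 with 100 uM RS repeat peptide and 1 uM ATP (final) in Tris pH7.5, 10 mM MgCl2, 4.5 h at room temperature. Remaining ATP measured by Kinase-Glo luciferase luminescence.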

For experiment [14] the target is unchanged. The experiment can be described thus: qHTS Assay for Inhibitors of CDC-like Kinase 4 (ADP-Glo Assay) (AID 1771). Note: nearly all actives have a fitted effect of over 70% in size. Note: potency is the fitted concentration of half-maximal effect. The following applies: recombinant CLK4, ADP-Glo luminescence; series mostly up to 80 µM. The procedure, abridged:
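Kinase reaction: Clk4 at 25 nM, RS repeat peptide substrate at 100 uM, ATP at 1 uM, 1 hr, room temperature. Product ADP detected as luciferase signal via ADP-Glo.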

Experiment [15] shares this target. Kind of experiment: qHTS Assay for Inhibitors of CDC-like Kinase 4 (ADP-FP Assay) (AID 1795). Note: nearly all actives have a fitted effect of over 60% in size. Note: potency is the fitted concentration of half-maximal effect. The following applies: Transcreener ADP fluorescence polarization; series mostly up to 50 µM. The gist of the method: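 Recombinant Clk4 (6.25 nM) phosphorylated 100 uM RS repeat peptide with 1 uM ATP in 25 mM Tris pH 7.5, 10 mM MgCl2, 0.5 mM EGTA, 2.5 mM DTT, 0.01% Triton X-100 for 1 h. ADP was detected by Transcreener ADP2 competitive fluorescence polarization after 30 min at room temperature.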

In experiment [16] the target is Ubiquitin carboxyl-terminal hydrolase 1 (Homo sapiens) (UniProt O94782). The experiment can be described thus: Inhibitors of USP1/UAF1: Pilot qHTS (AID 504865).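 Note: rhodamine fluorescence freed from ubiquitin-rhodamine substrate followed over time; top concentration of the series differs between compounds; % is set by controls: 0 for no effect and ±100 for the full control effect; nearly all actives have a fitted effect of over 35% in size.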 The following applies: purified USP1/UAF1, Ub-rhodamine cleavage fluorescence; series mostly up to 54.9 µM. The procedure, abridged:
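USP1/UAF1 complex at 1 nM preincubated 15 min at room temperature with compound, then Ub-Rho substrate added at 150 nM final. Fluorescence (480/540 nm) read kinetically in 50 mM HEPES pH 7.8, 0.5 mM EDTA, 1 mM TCEP, 0.1 mg/ml BSA, 0.01% Tween-20.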

Experiment [17] is described as follows: Primary qHTS for small molecule stabilizers of the endoplasmic reticulum resident proteome: Secreted ER Calcium Modulated Protein (SERCaMP) assay (AID 1508630). Note: % is set by controls: 0 for no effect and ±100 for the full control effect. The note with it: SH-SY5Y GLuc-SERCaMP (Gaussia luciferase released on ER calcium loss) secretion, thapsigargin, luminescence; series mostly up to 38.4 µM. The gist of the method:
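GLuc-SERCaMP-expressing SH-SY5Y cells, pretreated 16 h with compound, are challenged with thapsigargin to empty ER calcium stores; after 4 h, coelenterazine is added directly to the medium and luminescence is imaged.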

Setting [18] is: measured here: cell count channel max response.
The mark [19] stands for this setting: measured here: lipid channel max response.

3',5'-cyclic-AMP phosphodiesterase 4B (Homo sapiens), sequence (Q07343 whole entry, looked up): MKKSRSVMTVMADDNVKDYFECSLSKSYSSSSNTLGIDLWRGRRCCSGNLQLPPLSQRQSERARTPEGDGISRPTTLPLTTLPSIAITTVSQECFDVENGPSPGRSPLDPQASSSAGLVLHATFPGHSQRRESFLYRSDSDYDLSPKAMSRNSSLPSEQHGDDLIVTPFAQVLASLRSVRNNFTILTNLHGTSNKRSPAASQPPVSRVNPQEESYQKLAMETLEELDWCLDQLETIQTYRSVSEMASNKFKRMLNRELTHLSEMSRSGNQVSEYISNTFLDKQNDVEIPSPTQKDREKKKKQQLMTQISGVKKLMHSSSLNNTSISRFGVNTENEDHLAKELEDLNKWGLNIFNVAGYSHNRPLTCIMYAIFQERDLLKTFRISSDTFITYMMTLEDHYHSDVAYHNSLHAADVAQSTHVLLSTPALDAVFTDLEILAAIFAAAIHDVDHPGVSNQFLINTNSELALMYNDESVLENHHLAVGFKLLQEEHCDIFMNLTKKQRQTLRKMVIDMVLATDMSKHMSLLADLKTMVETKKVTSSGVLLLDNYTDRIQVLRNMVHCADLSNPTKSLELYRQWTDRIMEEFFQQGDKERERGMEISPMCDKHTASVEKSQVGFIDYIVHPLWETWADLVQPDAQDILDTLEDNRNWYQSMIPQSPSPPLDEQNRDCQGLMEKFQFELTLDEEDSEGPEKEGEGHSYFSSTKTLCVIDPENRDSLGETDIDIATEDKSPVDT
Ubiquitin carboxyl-terminal hydrolase 1 (Homo sapiens), sequence (O94782 whole entry, looked up): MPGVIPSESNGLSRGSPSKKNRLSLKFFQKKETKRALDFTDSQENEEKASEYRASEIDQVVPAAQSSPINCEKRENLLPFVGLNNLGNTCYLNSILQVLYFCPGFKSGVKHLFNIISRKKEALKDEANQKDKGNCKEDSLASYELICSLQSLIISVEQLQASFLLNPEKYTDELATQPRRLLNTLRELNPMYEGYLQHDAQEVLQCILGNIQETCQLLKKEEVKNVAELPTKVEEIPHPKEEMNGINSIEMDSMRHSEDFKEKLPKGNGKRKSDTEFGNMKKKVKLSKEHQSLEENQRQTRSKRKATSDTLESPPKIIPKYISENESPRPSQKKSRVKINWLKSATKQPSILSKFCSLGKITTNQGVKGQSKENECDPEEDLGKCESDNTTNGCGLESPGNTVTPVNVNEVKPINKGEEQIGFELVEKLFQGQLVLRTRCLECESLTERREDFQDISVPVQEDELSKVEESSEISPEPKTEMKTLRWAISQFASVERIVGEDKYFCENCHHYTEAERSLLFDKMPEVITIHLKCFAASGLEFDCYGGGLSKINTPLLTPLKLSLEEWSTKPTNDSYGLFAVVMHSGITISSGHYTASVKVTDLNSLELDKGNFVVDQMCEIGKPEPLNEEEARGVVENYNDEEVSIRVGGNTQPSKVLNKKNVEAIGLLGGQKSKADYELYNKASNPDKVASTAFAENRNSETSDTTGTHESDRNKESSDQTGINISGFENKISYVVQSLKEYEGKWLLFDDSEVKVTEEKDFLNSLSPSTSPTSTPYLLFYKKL
Dual specificity protein kinase CLK4 (Homo sapiens), sequence (Q9HAZ1 whole entry, looked up): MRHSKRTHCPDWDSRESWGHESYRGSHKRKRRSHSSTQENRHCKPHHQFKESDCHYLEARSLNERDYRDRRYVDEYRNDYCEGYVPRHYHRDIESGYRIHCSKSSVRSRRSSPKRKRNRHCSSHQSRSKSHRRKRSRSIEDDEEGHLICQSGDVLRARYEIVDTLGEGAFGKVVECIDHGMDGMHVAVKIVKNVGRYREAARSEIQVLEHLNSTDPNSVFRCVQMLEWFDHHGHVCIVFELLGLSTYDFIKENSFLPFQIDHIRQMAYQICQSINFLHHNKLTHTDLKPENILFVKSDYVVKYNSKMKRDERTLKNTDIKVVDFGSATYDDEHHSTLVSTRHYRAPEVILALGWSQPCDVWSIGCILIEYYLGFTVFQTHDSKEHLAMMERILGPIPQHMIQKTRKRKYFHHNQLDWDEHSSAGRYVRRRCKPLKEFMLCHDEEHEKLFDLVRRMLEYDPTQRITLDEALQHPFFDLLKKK
Lysosomal acid glucosylceramidase (Homo sapiens), sequence (P04062 whole entry, looked up): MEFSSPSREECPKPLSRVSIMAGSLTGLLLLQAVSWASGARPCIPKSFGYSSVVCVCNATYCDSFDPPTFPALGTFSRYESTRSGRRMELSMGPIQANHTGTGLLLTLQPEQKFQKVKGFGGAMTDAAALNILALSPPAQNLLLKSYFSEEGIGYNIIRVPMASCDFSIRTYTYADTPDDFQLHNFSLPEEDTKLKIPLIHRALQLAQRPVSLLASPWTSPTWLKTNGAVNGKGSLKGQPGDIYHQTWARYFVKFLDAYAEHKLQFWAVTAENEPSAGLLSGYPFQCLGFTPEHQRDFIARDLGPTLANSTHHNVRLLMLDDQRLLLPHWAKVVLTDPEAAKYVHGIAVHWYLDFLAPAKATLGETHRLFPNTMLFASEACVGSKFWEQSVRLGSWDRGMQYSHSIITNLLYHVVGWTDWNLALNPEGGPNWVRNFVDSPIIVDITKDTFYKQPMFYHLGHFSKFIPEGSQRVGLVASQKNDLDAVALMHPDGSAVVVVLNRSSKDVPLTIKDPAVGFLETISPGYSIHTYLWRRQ
Cytochrome P450 3A4 (Homo sapiens), sequence (P08684 whole entry, looked up): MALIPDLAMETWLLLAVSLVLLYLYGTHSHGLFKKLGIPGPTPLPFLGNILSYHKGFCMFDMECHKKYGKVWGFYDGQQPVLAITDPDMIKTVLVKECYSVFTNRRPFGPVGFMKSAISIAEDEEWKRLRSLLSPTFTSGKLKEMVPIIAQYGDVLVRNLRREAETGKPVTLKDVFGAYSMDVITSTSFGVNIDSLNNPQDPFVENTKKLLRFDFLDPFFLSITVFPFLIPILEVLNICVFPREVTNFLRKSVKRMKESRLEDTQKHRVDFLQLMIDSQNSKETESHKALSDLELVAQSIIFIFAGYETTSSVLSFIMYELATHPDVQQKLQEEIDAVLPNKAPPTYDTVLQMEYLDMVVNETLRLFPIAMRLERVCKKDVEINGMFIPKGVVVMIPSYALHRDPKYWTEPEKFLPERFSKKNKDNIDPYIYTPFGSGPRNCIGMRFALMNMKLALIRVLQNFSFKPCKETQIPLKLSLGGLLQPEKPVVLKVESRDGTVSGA
Glucocorticoid receptor (Homo sapiens), sequence (P04150 whole entry, looked up): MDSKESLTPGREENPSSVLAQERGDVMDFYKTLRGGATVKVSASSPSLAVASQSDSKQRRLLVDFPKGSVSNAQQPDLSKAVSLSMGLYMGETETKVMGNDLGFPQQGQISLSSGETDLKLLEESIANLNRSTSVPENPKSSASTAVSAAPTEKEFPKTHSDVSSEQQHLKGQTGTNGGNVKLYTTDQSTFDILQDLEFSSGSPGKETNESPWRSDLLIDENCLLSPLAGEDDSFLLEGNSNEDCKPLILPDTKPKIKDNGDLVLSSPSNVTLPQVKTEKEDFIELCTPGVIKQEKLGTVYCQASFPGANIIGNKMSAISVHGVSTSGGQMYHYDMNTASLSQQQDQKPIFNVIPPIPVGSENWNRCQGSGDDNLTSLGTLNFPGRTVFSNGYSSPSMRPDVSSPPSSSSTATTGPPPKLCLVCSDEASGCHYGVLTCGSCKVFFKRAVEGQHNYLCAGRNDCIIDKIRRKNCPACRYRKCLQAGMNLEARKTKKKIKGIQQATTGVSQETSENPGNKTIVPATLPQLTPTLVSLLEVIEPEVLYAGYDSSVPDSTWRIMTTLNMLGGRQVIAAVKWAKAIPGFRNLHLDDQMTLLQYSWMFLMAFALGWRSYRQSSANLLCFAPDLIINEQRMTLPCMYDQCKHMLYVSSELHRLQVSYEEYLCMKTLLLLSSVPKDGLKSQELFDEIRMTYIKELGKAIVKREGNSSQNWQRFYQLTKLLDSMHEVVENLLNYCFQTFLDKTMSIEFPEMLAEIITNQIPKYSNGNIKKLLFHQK
Cytochrome P450 1A2 (Homo sapiens), sequence (P05177 whole entry, looked up): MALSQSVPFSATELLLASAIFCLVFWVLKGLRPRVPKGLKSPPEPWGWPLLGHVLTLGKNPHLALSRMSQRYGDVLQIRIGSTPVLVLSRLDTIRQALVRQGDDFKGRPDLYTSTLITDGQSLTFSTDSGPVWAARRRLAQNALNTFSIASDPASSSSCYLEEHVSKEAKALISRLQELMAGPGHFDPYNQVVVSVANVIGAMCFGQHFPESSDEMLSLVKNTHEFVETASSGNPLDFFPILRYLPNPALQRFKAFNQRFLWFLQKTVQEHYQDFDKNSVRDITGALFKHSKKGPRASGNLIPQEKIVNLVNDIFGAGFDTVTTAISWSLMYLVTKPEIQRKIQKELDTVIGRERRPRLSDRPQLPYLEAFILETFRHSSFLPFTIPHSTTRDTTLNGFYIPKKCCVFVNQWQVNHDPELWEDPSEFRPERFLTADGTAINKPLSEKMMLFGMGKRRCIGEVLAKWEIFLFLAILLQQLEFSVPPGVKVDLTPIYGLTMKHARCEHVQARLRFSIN

For the molecule `Cn1c(=O)c(-c2cccc(C#N)c2)nc2cnc(Oc3ccccc3)nc21`, the Potency was > 11.4 µM (inactive) in [1]; 1.58 µM (active) in experiment [3]; > 9.22 µM (inactive) in [6]; > 46 µM (inactive) in experiment [7]; 3.16 µM (active) in experiment [11]. Besides, the activity change, negative = inhibition in [2] is -13.9% (inactive); in experiment [4], -0.708% (inactive); in experiment [12], -3.03% (inactive). The activity, negative = inhibition in experiment [5] is 1.85% (inactive). For the same molecule, the molecule was called inactive in experiment [8]. Also, the Potency result in experiment [9], in experiment [10], in experiment [13], in [14], in experiment [15] and in experiment [16] was “inactive” throughout. For the same molecule, the Potency entry in experiment [17] is “inactive”. For the same molecule, the max response in experiment [12] (setting [18]) was 16.1%; in [12] (setting [19]) it was 12.2%.
As to `Cc1cnc(CNc2ccnc(-c3c(C)noc3C)n2)cn1`, the Potency is > 11.4 µM (inactive) in [1], 12.6 µM (active) in [3], > 46 µM (inactive) in experiment [6] and > 46 µM (inactive) in [7]. In addition, the results for the activity change, negative = inhibition in experiment [2], in experiment [4] and in experiment [12] were 1.51% (inactive), 10.3% (inactive) and 7.48% (inactive), respectively. Further, the activity, negative = inhibition in experiment [5] was 1.5% (inactive). The molecule was classed as inactive in experiment [8]. The Potency result in experiment [9], in experiment [11], in [13], in [14], in [15] and in [16] was “inactive” throughout. Besides, in [17], the Potency entry is “inactive”. Further, the values for the max response in experiment [12] (setting [18]) and in [12] (setting [19]) were 24.6% and 37.5%, respectively.
As to `COc1ccc(-n2c(=O)cnc3cnc(N(C)C)nc32)cc1`, the Potency was > 11.4 µM (inactive) in experiment [1]; 5.01 µM (active) in experiment [3]; > 9.22 µM (inactive) in experiment [6]; > 46 µM (inactive) in experiment [7]; 11.2 µM (active) in [13]; 12.6 µM (active) in experiment [14]. Further, in [15], the Potency was 11.2 µM (active). Further, the results for the activity change, negative = inhibition in [2], in [4] and in experiment [12] were -17.5% (inactive), 15.7% (inactive) and 5.53% (inactive), respectively. Further, the activity, negative = inhibition in experiment [5] is -7.93% (inactive). The outcome in experiment [8] was inactive. Further, the Potency result in experiment [9], in experiment [11], in experiment [16] and in [17] was “inactive” each time. Moreover, the results for the max response in [12] (setting [18]) and in experiment [12] (setting [19]) were 17.5% and 21.2%, respectively.
